# Measured values from PubChem BioAssay (EPA / NIEHS).
# Calls of active or inactive are those of the source. The calls were made as follows: active = hit-call score of the fitted dose curve at least 0.9, where 1 is the maximum; inactive = score below 0.9.
# Test: Tanguay_ZF_120hpf_MUSC: Oregon State University Tanguay Lab 120 Hour Post-fertilization zebrafish Assay for Muscle Malformation (AID 2284401)
# How it was run: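 Scored as a binary brightfield endpoint at 120 hpf, fitted versus DMSO. Single dechorionated wild-type (Tropical 5D) zebrafish embryos per well, statically exposed at 28C from 6 hpf onward with final DMSO 0.64%.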
compound,measurement,value
CN(C(=O)C(F)(F)C(F)(F)C(F)(F)F)[Si](C)(C)C,outcome,inactive
